Screening data (PubChem)
A selection follows.
aSyn 5UTR act – Activators working through SNCA 5'UTR binding (MLPCN); alpha-synuclein 5'UTR reporter, activators screen; actives 7.1% (n = 300,000); activity score, % (tested at 7.5 µM), hits read low; in the data active = activity score below about -60%
An asterisk follows results filed as active.

SMILES	aSyn 5UTR act
COc1cccc(-c2nnc(NC(=O)C(C)C)o2)c1	-67*
O=C(Nc1ccccc1F)Oc1cccc(OC(=O)Nc2ccccc2F)c1	-108*
O=C1C(C=NCc2ccco2)=C(O)c2ccccc21	-141*
O=c1cnnc(N/N=C/c2ccccn2)[nH]1	75
N#C/C(=C/c1ccccc1[N+](=O)[O-])c1nc(C2CC2)cs1	-301*
O=C(Nc1nc2ccc([N+](=O)[O-])cc2s1)c1ccco1	-74*
CC(=O)C1=C(C)NC(SCC(=O)c2ccccc2)=C(C#N)C1c1ccco1 (stereo not drawn)	-162*
C/C(NC(=O)c1ccccc1)=C1/C(=O)CC2C1C2(C)C (stereo not drawn)	-99*
COc1ccc(-c2ccc3ccccc3n2)cc1OC	-171*
COc1ccccc1NC(=O)c1oc2ccc(C)cc2c1C	-203*
Cc1ccc(-c2nc(C)c(C(=O)O)s2)cc1	-208*
Cc1cc(CNC(=O)c2cc(COc3ccc(F)c(F)c3)on2)nn1C	-124*
O=c1c2c(nc3cc(-c4ccc(F)cc4)[nH]n13)CCC2	-87*
O=C(N/N=C1\CCCCc2ccccc21)c1ccccn1	-92*
C=CCSc1nc2ccccc2n1C(=O)/C=C/c1cc(OC)c(OC)c(OC)c1	-172*
O=C(Nc1ccccc1)C1=C[C@@H](c2ccc(Br)cc2)C[C@@H](OCCCCO)O1	-95*
Cc1c(/C=C/C(=O)c2ccccc2O)cnn1C	-227*
O=C(NC(=S)Nc1ccc(Cl)cc1)c1ccccc1	-177*
O=C(NNC(=S)Nc1ccc(F)cc1F)c1ccco1	-109*
O=C(N/N=C/c1cn(-c2cccs2)nc1-c1ccccc1)c1ccc(O)cc1	-65*
Cc1cccc(NC(=O)/C=C/c2ccc([N+](=O)[O-])s2)c1	-224*
Cc1ccc(Cl)cc1Nc1nc(-c2sc(NC(=O)c3ccccc3)nc2C)cs1	-94*
COc1ccc(-c2cn3ccc4ccccc4c3n2)cc1	-103*
COc1cccc(NC(=O)c2cccc(C)c2[N+](=O)[O-])c1	-76*
Cc1ccc(NC(=O)c2cccc3cccnc23)cc1	-91*
SMILES	aSyn 5UTR act
Cc1ccc(-c2csc(-c3ccncc3)n2)cc1	-213*
CCOC(=O)C1(Cc2ccccc2Cl)CCN(C(=O)c2cnccn2)CC1	-125*
CNC(=O)c1sc2nc(-c3ccc(OC)cc3)cn2c1C	-138*
COc1cccc(NC(=O)n2nc(N)cc2-c2ccc(Cl)cc2)c1	-69*
CC1(C)Cc2c(sc3nc(-c4cc5ccccc5o4)n(N)c(=O)c23)CO1	-203*
Cc1nc2ccc(-c3ccccc3)cc2o1	-79*
Cn1ncc(Cl)c1C(=O)Nc1ccc(Cl)cn1	-114*
O=C(Nc1cc2cc([N+](=O)[O-])ccc2oc1=O)c1cccs1	-76*
c1ccn2c(SCc3ccc4c(c3)OCO4)nnc2c1	-93*
Cn1c(/C(C#N)=C/c2ccc(O)cc2)nc2ccccc21	-126*
C/C(=N\Nc1nc2c(s1)CCCC2)c1ccccc1	-178*
Cc1cc(NC(=O)c2ccccc2)ncc1NC(=O)c1cccs1	-103*
COc1ccc(OC)c(NC(=O)c2nc3ccccc3s2)c1	-168*
CCOc1ccc(NC(=O)c2ccc(Br)o2)c([N+](=O)[O-])c1	-129*
CCn1nccc1C(=O)Nc1ccc(C(=O)OC(C)C)cc1	-163*
Cc1ccc(NC(=O)Nc2ncnc3nc[nH]c23)cc1	-106*
C/C(=N\Nc1cccc(C(=O)O)c1)c1cc2ccccc2o1	-66*
COc1ccccc1C(=O)Nc1nc(-c2cccs2)c(NC(C)=O)s1	-128*
CCn1c(-c2ccc(F)cc2)cnc1SCC(=O)N1CCc2ccccc21	-85*
CCC(C)NC(=O)CSc1nc2ccsc2c(=O)n1NC(=O)c1ccccc1 (stereo not drawn)	-67*
Cc1ccc(-c2csc(NC(=O)c3ccc(Br)cc3)c2C(=O)O)cc1	-91*
CCCc1cc(C(=O)N/N=C/c2cccn2C)cs1	-72*
CC(O)CNc1ncnc2cc(-c3ccc(F)cc3)sc12 (stereo not drawn)	-62*
O=c1c2ccccc2nc2ccc(NCc3cccs3)nn12	-164*
NC(=O)CCCn1c(C(=O)c2cc(Cl)c(N)c(Cl)c2)c2ccc([N+](=O)[O-])cc2[n+]1[O-]	71
SMILES	aSyn 5UTR act
O=C1OC(c2ccccc2)=C/C1=C\N1CCOCC1	-67*
Brc1ccccc1/C=N/Nc1ccccn1	-131*
O=S(=O)(/N=C(/NC(=S)Nc1ccccc1)c1ccccc1)c1ccc(Cl)cc1	-99*
CCCCNC(=O)CCC(=O)Nc1ccc2nc(N3CCOCC3)cc(C)c2c1	-87*
CC(C)c1nnc(NC(=O)c2sc3ccccc3c2Cl)s1	-110*
Cc1ccc(-c2nc3ccc(Cl)cc3n2OC(C)C(=O)O)cc1 (stereo not drawn)	-127*
CCN(CC(=O)Nc1ccc2c(c1)OCCO2)C(=O)/C=C/c1ccc(F)cc1	-70*
C(=N\Nc1nc(-c2ccccc2)cs1)/c1cccnc1	-339*
Cc1c(C(=O)Oc2ccc(-c3cnc4ccccc4n3)cc2)cccc1[N+](=O)[O-]	-108*
O=C(O)c1ccc(N/N=C/c2ccnc3ccccc23)cc1	-119*
COc1ccc(NC(=O)CSc2n[nH]c(N)n2)cc1OC	-92*
Cc1c(C(=O)N/N=C/c2ccc(N(C)C)cc2)[nH]c2ccc(Cl)cc12	73
CC(C)(C)c1ccc(-c2nc(N)nc(N)n2)cc1	-89*
Cc1ccc(NC(=O)C(=O)NCc2ccccn2)cc1	-110*
O=C1NC(=S)N/C1=C/C=C/c1ccccc1	-92*
c1ccc(-c2nc(-c3nccc4ccccc34)oc2-c2ccccc2)cc1	-82*
Nc1nc(COc2ccc(Cl)cc2)cs1	-93*
Oc1ccc(Br)cc1C=Nc1ccc2c3c(cccc13)CC2	-69*
O=C(/C=C/c1ccccc1)Nc1ccc(N2CCCCC2)cc1	-196*
CSc1cccc(NC(=O)c2ccccn2)c1	-103*
Cn1cc(C(=O)Nc2ccc(Cl)c(Cl)c2)cn1	-85*
CCOc1ccc(N(CC(=O)Nc2cc(C)cc(C)c2)S(C)(=O)=O)cc1	-88*
C#CCn1c(=NC(=O)c2ccc(Cl)s2)sc2cccc(OC)c21	-79*
Cc1cccc(C)c1OCc1cc(C(=O)NC2CCC2)no1	-66*
Cc1cc(C)nc(NC(=O)Nc2ccc(F)cc2F)n1	-112*
SMILES	aSyn 5UTR act
COc1ccc(Oc2nccc(-c3ccc(F)cc3)c2C#N)cc1	-82*
COc1ccc(OC)c(-c2cc(C(=O)Nc3c(C)nn(Cc4ccccc4C)c3C)no2)c1	60
CC(=O)c1ccc(OCc2cc(C(=O)N(C)Cc3ccccn3)no2)cc1	-65*
Nc1ccc2nc(SCC(=O)N3CCOCC3)sc2c1	-71*
CC(C)CSc1nnc2c3ccccc3n(C)c2n1	-75*
COc1ccc(Nc2nc(-c3cc4cccc(OC)c4oc3=O)cs2)cc1	-83*
OC1CCC(NC(=S)Nc2ccc(SC(F)F)cc2)CC1 (stereo not drawn)	-126*
COc1ccc(NC(=O)Nc2ccccc2F)cc1Cl	-184*
Cn1c(/C(C#N)=C(\O)c2ccc(Br)s2)nc2ccccc21	-72*
Cc1nn(Cc2c(F)c(F)c(F)c(F)c2F)c(C)c1NC(=O)c1ccc(COc2cc(Cl)ccc2Cl)cc1	-133*
